Test results reported in PubChem BioAssay (Tox21).
A number with no mark means an inactive call. Records with an inconclusive call do not appear. Entries that show only a call come without a potency. Activity calls are given as the source filed them. Unless noted, the call rests on the fitted dose curve; in most records, active means well fitted curve in the direction sought with a large enough effect in the repeat runs; inconclusive means weak or mixed curves; inactive means no such curve, though single readings can be large; an effect the other way counts as inactive or inconclusive.

Columns and labels:
[1] = qHTS assay to test for compound auto fluorescence at 535 nm (green) in HEK293 cells (AID 720680)
[2] = qHTS assay to test for compound auto fluorescence at 460 nm (blue) in HEK293 cell free culture (AID 720681)
Summary of the method: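 Compounds were added to cell-free DMEM with 10% FBS and fluorescence read directly. The blue channel used 405 nm excitation and 460 nm emission, with triamterene as the reference fluorophore.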

[3] = qHTS assay to test for compound auto fluorescence at 535 nm (green) in HEK293 cell free culture (AID 720682)
Summary of the method: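 DMEM + 10% FBS, cell-free; cpd or DMSO pinned in; Ex485/Em535 read; output as fluorescein-equivalent signal.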

[4] = qHTS assay to test for compound auto fluorescence at 590 nm (red) in HEK293 cell free culture (AID 720683)
Summary of the method: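 Cell-free wells of DMEM with 10% FBS received compound, and intrinsic fluorescence was read at excitation/emission 540/590 nm. Values expressed as equivalence to Rose Bengal sodium.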

[5] = qHTS assay to test for compound auto fluorescence at 590 nm (red) in HepG2 cell free culture (AID 720684)
Summary of the method: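 Compounds are added to culture medium (MEM, 10% FBS) lacking cells, then fluorescence is read at excitation 540 nm, emission 590 nm, with Rose Bengal sodium as the equivalency standard.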

[6] = qHTS assay to test for compound auto fluorescence at 460 nm (blue) in HepG2 cell free culture (AID 720685)
Summary of the method: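 Compound (23 nL) or DMSO pinned into cell-free MEM with 10% FBS; blue fluorescence read at 405/460 nm excitation/emission, expressed as auto-fluorescence equivalency to triamterene.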

[7] = qHTS assay to test for compound auto fluorescence at 535 nm (green) in HepG2 cell free culture (AID 720686)
[8] = qHTS assay to test for compound auto fluorescence at 460 nm (blue) in HepG2 cells (AID 720687)
Summary of the method: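 HepG2 cells in MEM with 10% FBS, attached overnight at 37 C, were exposed to compound or DMSO for 1 hr at 37 C, 5% CO2. Blue fluorescence was read at 405/460 nm, with triamterene as reference fluorophore.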

[9] = target: Glucocorticoid receptor (Homo sapiens) (UniProt P04150); experiment: qHTS assay to identify small molecule agonists of the glucocorticoid receptor (GR) signaling pathway (AID 720691; active means well fitted activation curve with a large enough effect in the signal ratio in the repeat runs, not every such curve was filed as active; the % refers to the signal ratio)
Chain of Glucocorticoid receptor (Homo sapiens) (P04150 whole entry, looked up): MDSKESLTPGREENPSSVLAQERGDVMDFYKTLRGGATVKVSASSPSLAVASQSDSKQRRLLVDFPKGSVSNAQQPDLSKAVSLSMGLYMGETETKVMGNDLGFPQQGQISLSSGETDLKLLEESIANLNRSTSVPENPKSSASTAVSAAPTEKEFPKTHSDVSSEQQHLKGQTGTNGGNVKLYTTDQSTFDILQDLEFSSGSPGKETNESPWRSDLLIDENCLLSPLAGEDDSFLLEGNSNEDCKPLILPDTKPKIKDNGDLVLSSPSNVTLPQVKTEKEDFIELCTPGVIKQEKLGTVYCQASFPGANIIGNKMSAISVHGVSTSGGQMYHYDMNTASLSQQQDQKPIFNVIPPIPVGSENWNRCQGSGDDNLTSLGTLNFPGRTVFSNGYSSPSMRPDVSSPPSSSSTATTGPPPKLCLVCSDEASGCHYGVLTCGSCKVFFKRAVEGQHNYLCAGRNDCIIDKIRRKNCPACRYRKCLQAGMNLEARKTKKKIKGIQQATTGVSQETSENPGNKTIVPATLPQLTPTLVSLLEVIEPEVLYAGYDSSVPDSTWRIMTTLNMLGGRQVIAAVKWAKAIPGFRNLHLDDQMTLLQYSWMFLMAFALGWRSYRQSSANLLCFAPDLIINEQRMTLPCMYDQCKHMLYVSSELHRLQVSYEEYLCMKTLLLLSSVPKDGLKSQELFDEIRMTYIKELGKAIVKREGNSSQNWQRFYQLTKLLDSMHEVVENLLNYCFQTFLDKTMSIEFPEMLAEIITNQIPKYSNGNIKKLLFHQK
Summary of the method: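 Reporter read-out: fluorescence intensity following 2 h room-temperature LiveBLAzer B/G FRET substrate loading. Prior step: GR-bla HeLa cells held 4 h, then treated 18 h at 37 C.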

[10] = qHTS assay to identify small molecule antagonists of the glucocorticoid receptor (GR) signaling pathway - cell viability counter screen (AID 720693); further: nearly all actives have a fitted effect of over 55% in size
[11] = qHTS assay for identifying genotoxic compounds that show differential cytotoxicity against isogenic chicken DT40 cell lines with known DNA damage response pathways - wild type cell line (AID 743012); further: nearly all actives have a fitted effect of over 60% in size; further: potency means the concentration at half of the fitted maximal effect
Summary of the method: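 Using parental DT40 (300 cells/well), compounds delivered in DMSO incubate 40 h at 37 C/5% CO2. CellTiter-Glo reagent then stands 30 min at room temperature, and luminescence gives cell viability.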

[12] = qHTS assay for identifying genotoxic compounds that show differential cytotoxicity against isogenic chicken DT40 cell lines with known DNA damage response pathways - Rev3 mutant cell line (AID 743014); further: nearly all actives have a fitted effect of over 55% in size; further: potency means the concentration at half of the fitted maximal effect
[13] = qHTS assay for identifying genotoxic compounds that show differential cytotoxicity against isogenic chicken DT40 cell lines with known DNA damage response pathways - Rad54/Ku70 mutant cell line (AID 743015); further: nearly all actives have a fitted effect of over 60% in size; further: potency means the concentration at half of the fitted maximal effect
[14] = qHTS assay to identify small molecule antagonists of the androgen receptor (AR) signaling pathway - cell viability counter screen (AID 743033; further: nearly all actives have a fitted effect of over 45% in size)
[15] = qHTS assay to identify small molecule antagonists of the androgen receptor (AR) signaling pathway using the MDA cell line - cell viability counter screen (AID 743041; further: nearly all actives have a fitted effect of over 45% in size)
Summary of the method: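 Same-well cytotoxicity was assessed by CellTiter-Fluor in MDA-kb2 AR-luc cells after 16 h of compound treatment under R1881 agonism.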

[16] = target: Androgen receptor (Homo sapiens) (UniProt P10275); experiment: qHTS assay to identify small molecule agonists of the androgen receptor (AR) signaling pathway (AID 743036; active means well fitted activation curve with a large enough effect in the signal ratio in the repeat runs, with a control signal flat, not every such curve was filed as active; the % refers to the signal ratio)
Chain of Androgen receptor (Homo sapiens) (P10275 whole entry, looked up): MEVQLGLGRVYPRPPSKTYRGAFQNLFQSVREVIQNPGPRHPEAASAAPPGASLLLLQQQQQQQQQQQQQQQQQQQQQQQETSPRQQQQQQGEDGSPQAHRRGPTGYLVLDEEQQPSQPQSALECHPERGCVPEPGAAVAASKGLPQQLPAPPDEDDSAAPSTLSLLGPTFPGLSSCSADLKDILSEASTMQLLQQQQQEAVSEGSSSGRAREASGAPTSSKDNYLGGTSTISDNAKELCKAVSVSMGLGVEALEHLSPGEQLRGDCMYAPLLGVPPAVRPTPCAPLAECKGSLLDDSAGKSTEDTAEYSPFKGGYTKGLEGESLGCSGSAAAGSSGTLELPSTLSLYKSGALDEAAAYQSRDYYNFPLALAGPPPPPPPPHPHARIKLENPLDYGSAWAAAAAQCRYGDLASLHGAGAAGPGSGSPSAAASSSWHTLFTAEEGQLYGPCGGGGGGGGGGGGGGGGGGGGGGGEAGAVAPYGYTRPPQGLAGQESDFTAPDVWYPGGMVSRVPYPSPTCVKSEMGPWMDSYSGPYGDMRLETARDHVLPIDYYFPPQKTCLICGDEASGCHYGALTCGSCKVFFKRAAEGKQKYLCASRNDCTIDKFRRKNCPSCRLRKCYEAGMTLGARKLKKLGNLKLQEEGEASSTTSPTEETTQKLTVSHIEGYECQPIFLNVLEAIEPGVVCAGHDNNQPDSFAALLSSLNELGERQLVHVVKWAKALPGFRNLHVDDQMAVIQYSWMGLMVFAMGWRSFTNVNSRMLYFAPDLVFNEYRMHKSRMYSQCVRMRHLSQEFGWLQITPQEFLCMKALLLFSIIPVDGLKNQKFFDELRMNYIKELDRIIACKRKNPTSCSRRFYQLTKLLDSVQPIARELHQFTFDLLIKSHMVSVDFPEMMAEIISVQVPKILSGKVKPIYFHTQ
Summary of the method: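 Screening used 2,000 AR-bla HEK293 cells per well, treated 16 h at 37C with test compounds in DMSO alongside positive and DMSO-only controls; beta-lactamase activity was then read by LiveBLAzer B/G FRET fluorescence after 2 h at room temperature.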

[17] = target: Androgen receptor (Homo sapiens) (UniProt P10275); experiment: qHTS assay to identify small molecule agonists of the androgen receptor (AR) signaling pathway using the MDA cell line (AID 743040; further: nearly all actives have a fitted effect of over 20% in size)
Summary of the method: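 Human breast carcinoma MDA-kb2 reporter cells (MMTV-luc, AR/GR elements) were treated for 16 h at 37C in 0% CO2 following a 5 h settling period. Signal was quantified by ONE-Glo luminescence.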

[18] = target: Androgen receptor (Homo sapiens) (UniProt P10275); experiment: qHTS assay to identify small molecule antagonists of the androgen receptor (AR) signaling pathway using the MDA cell line (AID 743042; further: nearly all actives have a fitted effect of over 55% in size)
Summary of the method: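 MDA-kb2 breast carcinoma cells carrying MMTV-luciferase (AR/GR responsive) were co-treated with compounds and the agonist R1881 for 16 h at 37C. Inhibition read as ONE-Glo luminescence; CellTiter-Fluor fluorescence measured in parallel for cytotoxicity.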

| SMILES | outcome [1] | outcome [2] | outcome [3] | outcome [4] | outcome [5] | outcome [6] | outcome [7] | outcome [8] | Potency [9] | Potency [10] | Potency [11] | Potency [12] | Potency [13] | Potency [14] | Potency [15] | outcome [16] | outcome [17] | Potency [18] |
| --- | --- | --- | --- | --- | --- | --- | --- | --- | --- | --- | --- | --- | --- | --- | --- | --- | --- | --- |
| CCOC(=O)C(Cl)Cc1cc(-n2nc(C)n(C(F)F)c2=O)c(F)cc1Cl (centres undefined) | inactive | inactive | inactive | inactive | inactive | inactive | inactive | inactive | inactive | inactive | 54.5 µM (active) | 61.1 µM (active) | 54.5 µM (active) | inactive | inactive | – | – | – |
| CC(C)c1ccc(O)cc1 | inactive | inactive | inactive | inactive | inactive | inactive | inactive | inactive | inactive | inactive | inactive | inactive | – | – | inactive | – | – | – |
| O=C(Cl)C(Cl)Cl | inactive | inactive | inactive | inactive | inactive | inactive | inactive | inactive | inactive | inactive | inactive | inactive | inactive | inactive | inactive | – | – | – |
| C=CC=O | inactive | inactive | inactive | inactive | inactive | inactive | inactive | inactive | inactive | inactive | inactive | inactive | inactive | inactive | inactive | – | – | – |
| O=[N+]([O-])c1cccc(CCl)c1 | inactive | inactive | inactive | inactive | inactive | inactive | inactive | inactive | inactive | inactive | inactive | inactive | inactive | inactive | inactive | – | – | – |
| O=c1[nH]c2ccccc2o1 | inactive | inactive | inactive | inactive | inactive | inactive | inactive | inactive | inactive | inactive | inactive | inactive | inactive | – | inactive | – | – | – |
| CCNc1nc(Cl)nc(NC(C)(C)C)n1 | inactive | inactive | inactive | inactive | inactive | inactive | inactive | inactive | inactive | inactive | inactive | inactive | – | inactive | inactive | inactive | inactive | inactive |
| CN(C)C1CCCCC1 | inactive | inactive | inactive | inactive | inactive | inactive | inactive | inactive | inactive | inactive | inactive | inactive | inactive | – | inactive | – | – | – |
| CC(C)(O)C(Cl)(Cl)Cl | inactive | inactive | inactive | inactive | inactive | inactive | inactive | inactive | inactive | inactive | inactive | inactive | – | inactive | inactive | – | – | – |
| CN(CCO)CCO | inactive | inactive | inactive | inactive | inactive | inactive | inactive | inactive | inactive | inactive | inactive | inactive | inactive | inactive | inactive | – | – | – |
| COC(=O)[C@@H](N)CCCN/C(N)=N/[N+](=O)[O-] | inactive | inactive | inactive | inactive | inactive | inactive | inactive | inactive | inactive | inactive | inactive | inactive | inactive | – | inactive | – | – | – |
| C#CCOC(=O)/C=C(C)/C=C/CC(C)CCCC(C)C (centres undefined) | inactive | inactive | inactive | inactive | inactive | inactive | inactive | inactive | inactive | inactive | inactive | inactive | – | inactive | inactive | – | – | – |
| O=C(Cl)C(Cl)(Cl)Cl | inactive | inactive | inactive | inactive | inactive | inactive | inactive | inactive | inactive | inactive | inactive | inactive | inactive | inactive | inactive | – | – | – |
| C=CCc1cc(OC)c2c(c1)OCO2 | inactive | inactive | inactive | inactive | inactive | inactive | inactive | inactive | inactive | inactive | inactive | inactive | inactive | inactive | inactive | – | – | – |
| CC(Cc1ccccc1)NCCn1cnc2c1c(=O)n(C)c(=O)n2C (centres undefined) | inactive | inactive | inactive | inactive | inactive | inactive | inactive | inactive | inactive | inactive | 67.7 µM (active) | inactive | – | inactive | inactive | – | – | – |
